# Most compounds without a hit are left out; they make up all but 11% or so of the library.
# Tau FP inhib = tau fibrillization inhibition (FP). P10636. K18 P301L tau heparin fibrillization, Alexa594 FP, 6 h. Potency, µM (top dose mostly 57.7 µM), for the others: top-dose activity, negative = inhibition, hits mostly inhibitors. hit rate 0.39% among 280,000. AID 1468; also: potency is read from the fitted curve at half-maximal effect; nearly all actives have a fitted effect of over 55% in size
# Target sequence (P10636 561-689 P618L limits assumed): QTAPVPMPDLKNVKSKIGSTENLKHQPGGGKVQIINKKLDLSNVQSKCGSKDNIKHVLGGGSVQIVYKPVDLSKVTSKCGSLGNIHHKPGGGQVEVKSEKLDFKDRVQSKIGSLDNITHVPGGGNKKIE
#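 Steps: dispense K18 P301L tau (15 uM plus 0.24 uM Alexa 594 tracer, final) in pH 7 sodium acetate; add compound; add heparin (20 uM final); incubate 6 hr, 37 C; add ThT (30 uM final); after 1 hr ambient, read FP.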
# Sfp inh = Sfp phosphopantetheinyl transferase inhibition; Q9F4F7; hit rate 3.5% among 310,000; AID 1490; Biochemical Sfp PPTase activity, qHTS; Potency, µM, for inactives: largest response in the series, negative = inhibition, actives largely listed as inhibitors;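 also: the enzyme is Sfp with the accession as filed and its product quenches rhodamine fluorescence; potency is read from the fitted curve at half-maximal effect; 0% = enzyme reaction without inhibitor and -100% = no enzyme wells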
#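 Fluorescence-quenching assay: 15 nM Sfp-PPTase preincubated 15 min at room temperature with compound, then 5 uM rhodamine-CoA and 12.5 uM BHQ-2-labelled YbbR peptide added. Fluorescence (ex 525/em 598 nm) read at start and after 30 min; difference gives rate.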
# Tau fluor cs = counter-screen for tau fibril formation inhibitors | tau K18 P301L Alexa594 fluorescence, heparin fibrillization | Potency, µM (highest dose often 57.7 µM), for the others: at the highest dose activity change, negative = decrease | hit rate 0.93% among 280,000; also: potency is read from the fitted curve at half-maximal effect; nearly all actives have a fitted effect of over 55% in size
#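 Human tau K18 P301L (15 uM unlabeled, 0.24 uM Alexa 594-labeled) in 100 mM sodium acetate pH 7 with 20 uM heparin, 6 hr at 37 C. ThT 30 uM added, 1 hr ambient; Alexa 594 FP and total fluorescence read at 555/632 nm.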
# G9a block = inhibitors of human histone lysine methyltransferase G9a; hit rate 8.8% among 350,000; Q96KQ7; G9a H3K9 monomethylation, AlphaScreen, 2 h; Potency, µM (top dose mostly 102 µM), for inactives: top-dose activity, negative = inhibition, actives largely listed as inhibitors; also: potency is read from the fitted curve at half-maximal effect; nearly all actives have a fitted effect of over 75% in size
# Target sequence (Q96KQ7 913-1193 limits assumed): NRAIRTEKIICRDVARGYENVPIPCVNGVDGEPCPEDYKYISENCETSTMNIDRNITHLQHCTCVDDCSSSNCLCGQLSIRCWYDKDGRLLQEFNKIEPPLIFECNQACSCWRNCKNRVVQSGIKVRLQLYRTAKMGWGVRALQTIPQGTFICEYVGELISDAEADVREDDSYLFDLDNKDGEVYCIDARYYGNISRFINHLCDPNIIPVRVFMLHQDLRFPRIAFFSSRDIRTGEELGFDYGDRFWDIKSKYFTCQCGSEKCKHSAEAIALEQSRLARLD
#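 G9a (20 nM) was preincubated 15 min with compound, then reacted 2 h at room temperature with 500 nM biotin-H3K9 peptide and 20 µM SAM. Monomethyl-H3K9 detected by AlphaScreen using anti-H3K9me1 antibody.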
# Tau fibril ThT = blocks human tau fibril formation measured by thioflavin T. hit rate 2.1% among 270,000. P10636. Potency, µM (highest dose often 57.4 µM), for inactives: top-dose activity, negative = inhibition, hits mostly inhibitors. AID 1460. recombinant tau K18 P301L, heparin-induced fibrillization, ThT fluorescence; also: potency is read from the fitted curve at half-maximal effect; nearly all actives have a fitted effect of over 55% in size
#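 ThT emission at 510 nm, taken 1 hr after adding 30 uM dye, quantifies aggregates formed when 20 uM heparin acts on human tau K18 P301L for 6 hr at 37 C.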
# FBPA coupling cs = counter-screen for Giardia aldolase inhibitors: coupling enzyme system; coupling enzyme system counterscreen, AmpLite Red fluorescence; activity change, negative = inhibition, % at 58.2 µM, hits read low; hit rate 0.67% among 290,000; AID 2472; in the data active = activity change below about -30%
#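 Fluorescence at 525 nm excitation and 598 nm emission measured inhibition of the coupled detection system without aldolase. Compounds (at 57.5 uM final) were preincubated 10 min at room temperature with coupling enzyme reagent before a 20 min substrate/AmpLite Red step.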
# An asterisk follows results filed as active; ? = inconclusive; . = no result shown; [ ] = dose if it differs, or a comment. Unless noted, calls follow the shape of the dose curve; as a rule, active = well fitted curve in the direction sought with a large enough effect; inconclusive = small, poorly fitted or top-dose-only effect, or another doubt; inactive = no such curve, though single readings can be large; an effect the other way counts as inactive or inconclusive. Unless noted, % is scaled to controls: 0 for no effect and ±100 for the full control effect.
SMILES,Tau FP inhib,Sfp inh,Tau fluor cs,G9a block,Tau fibril ThT,FBPA coupling cs
CCOc1ccc(NC(=O)c2c(NC(=O)CNCCN3CCOCC3)sc3c2CCC3)cc1,.,4%,.,40µM*,.,-3
CCOc1ccc(NCc2cccn2-c2nnc(N3CCC(C(=O)NCCCN4CCCCC4C)CC3)s2)cc1 (stereo unspecified),.,10%,.,50µM*,.,-1
CC(C)n1c(CSCc2ccc(Cl)cc2Cl)n[nH]c1=S,-2%,7%,-24%,13µM*,-16%,4
COc1cc(CNc2ccc3[nH]c(=O)[nH]c3c2)cc(Cl)c1OCc1ccccc1F,6%,.,?,-28%[59 µM],?,.
O=C(NCCc1ccccc1)c1nc(-c2ccc(Cl)cc2)n2c1CCCCC2,6%,.,-3%,14µM*,-8%,.
CCOC(=O)c1c(C)[nH]c(C)c1S(=O)(=O)N1CCCC(C(=O)Nc2ccc(OC)c(OC)c2)C1 (stereo unspecified),-6%,.,-5%,-21%[59 µM],1%,.
O=C(CN1CCN(c2ccccc2)CC1)Nc1ccc2c(c1)OCCO2,4%,16%,-10%,-8%,-13%,-1
COc1ccc(S(=O)(=O)N2CCOCC2)cc1NC(=O)CCc1cc(OC)c(OC)c(OC)c1,.,.,.,-4%[59 µM],.,.
Cc1c(C(c2ccccc2)c2c(C)n(C)n(-c3ccccc3)c2=O)c(=O)n(-c2ccccc2)n1C,.,15%,.,17%,.,-1
Cc1nc(NC(=O)c2ccccc2)sc1-c1csc(NCCc2ccccc2)n1,?,19%,16µM*[quencher],40µM*,16µM*,0
CCOC(=O)CSc1nnc(Cc2ccc(OC)cc2)n1-c1ccccc1,4%,2%,-3%,7.9µM*,3%,1
O=c1[nH]c(/C=C\c2ccc(O)cc2)nc(O)c1[N+](=O)[O-],.,18%,.,71µM*,.,0
CCCc1cc(=O)[nH]c(SCC(=O)Nc2ccc(Cl)c(S(=O)(=O)N3CCOCC3)c2)n1,.,.,.,-19%[59 µM],.,.
COc1ccc2[nH]cc(CCNC(=O)COc3ccc4ccc(=O)oc4c3)c2c1,.,17%,.,-6%[12.7 µM],.,-1
N#CC(c1ccc(Cl)cc1)c1ccc2c(C(F)(F)F)cc(C(F)(F)F)nc2n1 (stereo unspecified),5%,11%,?,11µM*,?,-2
COc1ccc(CNc2oc(-c3ccc(COc4ccc(OC)cc4)o3)nc2C#N)cc1,9%,.,?,?,-10%,.
COc1ccc(-c2ccc(/C=N/N3C(=O)C4C5C=CC(C6CC56)C4C3=O)o2)c([N+](=O)[O-])c1 (stereo unspecified),5%,8%,?,?,?,0
Cc1ccc(NC(=O)CN(C)C(=O)c2cccc(-n3cccc3)c2)cc1,.,.,.,25µM*,.,.
Cc1cc[n+](-c2[nH]c(=O)sc2/C=N/N=C(\[O-])c2ccccc2)cc1C,5%,-17%,-11%,50µM*,?,-1
Cc1ccc(C)c(OCCn2ccnc2)c1,.,-10%,.,.,.,-3
COc1ccccc1C(=O)N1CCCCC1CCN1CCOCC1 (stereo unspecified),6%,.,1%,6%[59 µM],5%,.
NC(=O)COC(=O)c1ccc2c(c1)S(=O)(=O)c1ccccc1C2=O,.,-3%,.,-17%,.,-1
Cc1[nH]c(=O)[nH]c1C(=O)CCCCC(=O)O,5%,14%,0%,1.6µM*,-3%,4
CC(=O)Nc1ccn(C2OC(C(COC(C)=O)NC(=O)C(Cc3ccccc3)NC(=O)OC(C)(C)C)C(OC(C)=O)C2OC(C)=O)c(=O)n1 (stereo unspecified),.,7%,.,.,.,4
CCOC(=O)c1c(NC(=O)/C=C/c2ccc(Cl)cc2)sc2c1CCC(C)C2 (stereo unspecified),-3%,.,-20%,-2%[59 µM],?,.
SMILES,Tau FP inhib,Sfp inh,Tau fluor cs,G9a block,Tau fibril ThT,FBPA coupling cs
S=c1[nH]nc(-c2cc(-c3ccccc3)n[nH]2)n1/N=C/c1c(Cl)cccc1Cl,2%,40µM*,?,4µM*,?,0
O=C(CN1C(=O)N/C(=C\c2ccccc2OCc2ccc(C(=O)O)cc2)C1=O)Nc1ccccc1F,.,-4%,.,56µM*,.,0
Fc1ccccc1CN1CCCN(C(=S)Nc2cccc(Cl)c2)C1,32µM*,-1%,?,40%[59 µM],5%,1
O=C(CN1CCN(Cc2cccc(F)c2)CC1)NCc1ccccc1,.,6%,.,28%,.,1
Cn1c(N)c(C(=O)COC(=O)CCCOc2ccc(Cl)cc2Cl)c(=O)n(C)c1=O,-11%,4%,-28%,11%,2%,1
O=c1[nH]c2ccc(NCc3ccc(OCc4ccccc4Cl)cc3)cc2[nH]1,.,0%,.,13%,.,0
COc1ccc(Nc2nc(N)nc(CSc3nc4cc(OC)ccc4s3)n2)cc1,-2%,.,14µM*[quencher],?,?,.
O=C(NNS(=O)(=O)c1ccc2ccccc2c1)c1cc(-c2ccccn2)nc2ccccc12,6%,-13%,-20%,79µM*,-18%,2
Cc1cc(C(=O)CSc2n[nH]c(N)n2)c(C)n1-c1cc(F)ccc1F,1%,-17%,-8%,?,-16%,4
Cc1cc(C)cc(N(CC(=O)Nc2ccc(C(F)(F)F)cc2)S(=O)(=O)c2c(C)[nH]c(=O)[nH]c2=O)c1,0%,21%,-22%,25µM*,-8%,.
CCn1c(SCC(=O)c2cc(OC)ccc2OC)nc2c1c(=O)n(C)c(=O)n2C,-2%,16%,-2%,3%[12.7 µM],-8%,0
CC(=O)C1=C(C)Nc2cc(C(F)(F)F)ccc2S1,-3%,56µM*,-11%,22µM*,?,1
CCOC(=O)c1cc(-c2ccccc2)n(CCC(=O)O)c1C,-4%,18%,-10%,-2%[12.7 µM],-15%,4
COC(=O)c1ccc2c(c1)NC(=O)C(N1CCCC1)S2 (stereo unspecified),-2%,19%,-11%,?,-14%,-1
Cc1cccc(OCC(=O)N(Cc2ccc(N(C)C)cc2)Cc2ccco2)c1C,10%,.,?,14µM*,?,.
COc1ccc(Cl)cc1NC(=O)NCCn1c(=O)oc2ccc(C)cc21,-14%,.,?,-12%[59 µM],?,.
CC(OC(=O)c1cccc(-n2cnnn2)c1)C(=O)Nc1ccccc1F (stereo unspecified),.,.,.,50µM*,.,.
Cc1ccc(Cl)cc1NC(=O)C1CCCN(S(=O)(=O)c2c(C)noc2/C=C/N(C)C)C1 (stereo unspecified),0%,.,?,?,?,.
